Common to all, as to assay: growth (OD600 after 10 h); higher = more growth (less inhibition)
For assay [1], the system named is E. coli TESEC Alr+ wild-type control. To be noted: compound 0.1 mM; raw OD600 reference: median of DMSO wells 0.241, cell-free background 0.041. On the procedure: (§1)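 TESEC Mtb Alr E. coli, or the Alr+ wild-type control, in 384-well plates with Prestwick library compounds at 0.1 mM and 1% DMSO, across arabinose induction levels of 1E3 to 1E7 nM. Growth is read as OD600 after 10 h at 37 °C in triplicate biological replicates.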

Assay [2] has as its system E. coli TESEC Mtb Alr. To be noted: compound 0.1 mM. On the procedure: as §1
Another assay has as its system E. coli TESEC Mtb Asd. To be noted: compound 0.1 mM. The protocol:
(§2)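 TESEC E. coli strains in which the native enzyme is deleted and replaced by arabinose-inducible Mtb Asd, DapB, CysH or TrpD, each grown in its selective medium. Strains were screened against the Prestwick library at 0.1 mM and 1% DMSO in 384-well format at low and high arabinose induction. Growth is read as OD600 after 10 h in triplicate.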

For a further assay, the system named is E. coli TESEC Mtb DapB. To be noted: compound 0.1 mM. On the procedure: as §2
For assay [3], the system named is E. coli TESEC Alr+ wild-type control. To be noted: compound 0.1 mM; raw OD600 reference: median of DMSO wells 0.49, cell-free background 0.052. The protocol:
(§3)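 TESEC Mtb Alr E. coli (ΔaraC ΔtolC ΔentC Δalr ΔdadX, arabinose-inducible Mtb Alr) or the Alr+ wild-type control strain, grown in defined M9-fructose medium without D-alanine in 96-well plates with Prestwick library compounds at 0.1 mM and 1% DMSO. Low Alr induction is 0.1 µM arabinose and high induction is 10 mM arabinose.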

In assay [4] the test system is E. coli TESEC Mtb Alr. To be noted: compound 0.1 mM. The protocol: as §3
This is another data set of the same source.

[5] abbreviates: arabinose 1000 nM, raw OD600 reference: median of DMSO wells 0.294, cell-free background 0.041.
Where [6] appears, read: arabinose 10000 nM, raw OD600 reference: median of DMSO wells 0.264, cell-free background 0.041.
[7] abbreviates: arabinose 100000 nM, raw OD600 reference: median of DMSO wells 0.201, cell-free background 0.041.
Where [8] appears, read: arabinose 1000000 nM, raw OD600 reference: median of DMSO wells 0.193, cell-free background 0.041.
[9] abbreviates: arabinose 10000000 nM, raw OD600 reference: median of DMSO wells 0.146, cell-free background 0.041.
Where [10] appears, read: arabinose induction (level): High, raw OD600 reference: median of DMSO wells 0.331, cell-free background 0.041.
Where [11] appears, read: arabinose induction (level): Low, raw OD600 reference: median of DMSO wells 0.417, cell-free background 0.041.
[12] abbreviates: arabinose induction (level): High, raw OD600 reference: median of DMSO wells […], cell-free background 0.041.
Where [13] appears, read: arabinose induction (level): Low, raw OD600 reference: median of DMSO wells 0.227, cell-free background 0.041.
Where [14] appears, read: arabinose 100 nM, raw OD600 reference: median of DMSO wells 0.413, cell-free background 0.052.
Where [15] appears, read: arabinose 10000000 nM, raw OD600 reference: median of DMSO wells […], cell-free background 0.052.

From the supplement of paper PMC9262897, “Low-cost anti-mycobacterial drug discovery using engineered E. coli” (Nature Communications, 2022) come the findings set out here.

Structures can show the parent of a compound that is named as a salt. ± gives the standard deviation of the averaged measurements.

Regarding `CC(=O)NS(=O)(=O)c1ccc(N)cc1` [Sulfacetamide sodic hydrate], the growth was found to be 0.265 ± 0.006 in assay [1]; 0.313 ± 0.029 in the assay on E. coli TESEC Mtb Alr [2] (setting [5]); 0.261 ± 0.0078 in the assay with E. coli TESEC Mtb Alr [2] (setting [6]); 0.237 ± 0.011 in the assay with E. coli TESEC Mtb Alr [2] (setting [7]); 0.187 ± 0.02 in the assay with E. coli TESEC Mtb Alr [2] (setting [8]); 0.151 ± 0.0041 with E. coli TESEC Mtb Alr [2] (setting [9]). Also, the growth in the assay with E. coli TESEC Mtb Asd (setting [10]) came out at 0.375 ± 0.022; in the assay with E. coli TESEC Mtb Asd (setting [11]), 0.407 ± 0.063; with E. coli TESEC Mtb DapB (setting [12]) it was 0.188 ± 0.0037; with E. coli TESEC Mtb DapB (setting [13]), 0.232 ± 0.048; in assay [3], 0.486 ± 0.053; in the assay on E. coli TESEC Mtb Alr [4] (setting [14]) it was 0.406 ± 0.013. The growth in the assay on E. coli TESEC Mtb Alr [4] (setting [15]) stood at 0.353 ± 0.018.
Turning to `CS(=O)(=O)c1ccc([C@@H](O)[C@@H](CF)NC(=O)C(Cl)Cl)cc1` [Florfenicol], the growth came to 0.0412 ± 0.0009 in assay [1]; 0.0406 ± 0.00059 in the assay with E. coli TESEC Mtb Alr [2] (setting [5]); 0.0395 ± 0.0002 in the assay on E. coli TESEC Mtb Alr [2] (setting [6]); 0.04123 ± 0.0004 with E. coli TESEC Mtb Alr [2] (setting [7]); 0.03917 ± 0.00012 with E. coli TESEC Mtb Alr [2] (setting [8]); 0.0409 ± 0.00017 with E. coli TESEC Mtb Alr [2] (setting [9]). For the same molecule, the growth in the assay with E. coli TESEC Mtb Asd (setting [10]) was 0.054 ± 0.0047; in the assay on E. coli TESEC Mtb Asd (setting [11]), 0.0538 ± 0.0014; in the assay with E. coli TESEC Mtb DapB (setting [12]) it was 0.0485 ± 0.0014; with E. coli TESEC Mtb DapB (setting [13]) it was 0.0488 ± 0.001; in assay [3], 0.05113 ± 0.00023; in the assay with E. coli TESEC Mtb Alr [4] (setting [14]), 0.05607 ± 0.00047. The molecule further displayed a growth in the assay on E. coli TESEC Mtb Alr [4] (setting [15]) of 0.0524 ± 0.0018.
`CCCN(CCC)CCc1cccc2c1CC(=O)N2` [Ropinirole HCl]: the growth in assay [1] worked out at 0.239 ± 0.0025; with E. coli TESEC Mtb Alr [2] (setting [5]), 0.301 ± 0.0083; with E. coli TESEC Mtb Alr [2] (setting [6]), 0.251 ± 0.0073; in the assay with E. coli TESEC Mtb Alr [2] (setting [7]), 0.195 ± 0.025; with E. coli TESEC Mtb Alr [2] (setting [8]), 0.18 ± 0.009; with E. coli TESEC Mtb Alr [2] (setting [9]), 0.146 ± 0.0056. Moreover, the growth was determined as 0.379 ± 0.066 with E. coli TESEC Mtb Asd (setting [10]); 0.441 ± 0.035 in the assay on E. coli TESEC Mtb Asd (setting [11]); 0.198 ± 0.013 in the assay on E. coli TESEC Mtb DapB (setting [12]); 0.211 ± 0.025 with E. coli TESEC Mtb DapB (setting [13]); 0.443 ± 0.028 in assay [3]; 0.408 ± 0.01 in the assay with E. coli TESEC Mtb Alr [4] (setting [14]). Further, the growth in the assay on E. coli TESEC Mtb Alr [4] (setting [15]) is 0.366 ± 0.0066.
As for `Cn1cnc([N+](=O)[O-])c1Sc1ncnc2[nH]cnc12` [Azathioprine], the growth in assay [1] was 0.126 ± 0.017; in the assay on E. coli TESEC Mtb Alr [2] (setting [5]) it was 0.0771 ± 0.0059; in the assay on E. coli TESEC Mtb Alr [2] (setting [6]) it was 0.0744 ± 0.0045; with E. coli TESEC Mtb Alr [2] (setting [7]), 0.0829 ± 0.005; in the assay on E. coli TESEC Mtb Alr [2] (setting [8]) it was 0.0691 ± 0.0013; in the assay with E. coli TESEC Mtb Alr [2] (setting [9]), 0.0849 ± 0.0021. Also, the growth in the assay with E. coli TESEC Mtb Asd (setting [10]) was 0.347 ± 0.045; in the assay with E. coli TESEC Mtb Asd (setting [11]), 0.261 ± 0.043; with E. coli TESEC Mtb DapB (setting [12]), 0.202 ± 0.016; with E. coli TESEC Mtb DapB (setting [13]), 0.226 ± 0.019; in assay [3], 0.27 ± 0.0092; with E. coli TESEC Mtb Alr [4] (setting [14]) it was 0.312 ± 0.029. The growth in the assay with E. coli TESEC Mtb Alr [4] (setting [15]) is 0.175 ± 0.0061.
